# In PubChem BioAssay (Tox21):
# Several values for one entry are separate records, joined by “and”; a condition that tells them apart may be missing. Equal entries are not always repeated. Results filed as inconclusive are left out. A call without a number means that no potency is given here. A structure can be active in one record and inactive in another. Activity calls are given as the source filed them. Calls follow the shape of the dose curve; as a rule, active = well fitted curve in the direction sought with a large enough effect in the repeat runs; inconclusive = weak or mixed curves; inactive = no such curve, though single readings can be large; an effect the other way counts as inactive or inconclusive. Residues, ends and D or L forms follow the SMILES beside them.
# Tests used:
# [1] = target: Voltage-gated inwardly rectifying potassium channel KCNH2 (Homo sapiens) (UniProt Q12809); experiment: Human Ether-a-go-go-Related Gene (hERG) channel small molecule antagonists: fluorescence cell-based qHTS assay (AID 1671200); conditions: hERG-U2OS cells, FluxOR thallium flux fluorescence; series mostly up to 76.8 µM;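 also: hERG-expressing U2OS cells given a thallium stimulus after FluxOR II dye loading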
# Outline: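 hERG-U2OS cells plated overnight at 37 C, loaded with FluxOR II dye 1 h at RT in dark; after 10 min, thallium stimulus added. Fluorescence (480/540 nm) read kinetically for 2 min at 1 s intervals.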
# [2] = target: Cytochrome P450 1A2 (Homo sapiens) (UniProt P05177); experiment: Cytochrome P450 Family 1 Subfamily A Member 2 (CYP1A2) small molecule antagonists: luciferase reporter qHTS assay (AID 1671199); conditions: P450-Glo CYP1A2 enzyme, luciferin luminescence, 1 h; series mostly up to 115 µM; also: potency is read from the fitted curve at half-maximal effect
# Outline: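 Signal from luciferin formed by CYP1A2 from a proluciferin substrate is read as luminescence, expressed in relative luminescence units. Compounds sit with enzyme 10 min, NADPH-driven reaction runs 1 h, all at room temperature.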
# [3] = target: Cytochrome P450 3A4 (Homo sapiens) (UniProt P08684); experiment: Cytochrome P450 Family 3 Subfamily A Member 4 (CYP3A4) small molecule antagonists: luciferase reporter qHTS assay (AID 1671201); conditions: P450-Glo CYP3A4 enzyme, luciferin luminescence, 1 h; series mostly up to 115 µM
# Outline: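 P450-Glo CYP3A4 luminescent assay: compounds preincubated 10 min at room temperature with enzyme and proluciferin substrate, NADPH regeneration added, 1 h room-temperature reaction, stopped with luciferin detection reagent; luminescence read after 20 min. Ketoconazole positive control.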
# Also: nearly all actives have a fitted effect of over 50% in size.
# Sequence of Cytochrome P450 1A2 (Homo sapiens) (P05177 whole entry, looked up): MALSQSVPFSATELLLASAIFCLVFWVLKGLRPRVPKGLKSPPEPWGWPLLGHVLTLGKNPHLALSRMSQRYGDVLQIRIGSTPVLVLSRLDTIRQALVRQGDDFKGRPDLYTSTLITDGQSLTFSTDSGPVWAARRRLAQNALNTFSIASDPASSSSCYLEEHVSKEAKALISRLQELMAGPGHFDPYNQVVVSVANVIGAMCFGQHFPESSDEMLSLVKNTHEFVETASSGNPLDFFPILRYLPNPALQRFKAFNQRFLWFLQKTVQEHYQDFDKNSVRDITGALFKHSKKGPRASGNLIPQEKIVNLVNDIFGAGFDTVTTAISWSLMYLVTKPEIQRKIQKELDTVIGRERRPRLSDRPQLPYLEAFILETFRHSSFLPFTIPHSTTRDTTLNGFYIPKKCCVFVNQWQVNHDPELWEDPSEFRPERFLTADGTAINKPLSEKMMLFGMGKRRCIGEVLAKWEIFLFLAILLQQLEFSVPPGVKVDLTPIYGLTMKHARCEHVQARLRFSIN
# Sequence of Voltage-gated inwardly rectifying potassium channel KCNH2 (Homo sapiens) (Q12809 whole entry, looked up): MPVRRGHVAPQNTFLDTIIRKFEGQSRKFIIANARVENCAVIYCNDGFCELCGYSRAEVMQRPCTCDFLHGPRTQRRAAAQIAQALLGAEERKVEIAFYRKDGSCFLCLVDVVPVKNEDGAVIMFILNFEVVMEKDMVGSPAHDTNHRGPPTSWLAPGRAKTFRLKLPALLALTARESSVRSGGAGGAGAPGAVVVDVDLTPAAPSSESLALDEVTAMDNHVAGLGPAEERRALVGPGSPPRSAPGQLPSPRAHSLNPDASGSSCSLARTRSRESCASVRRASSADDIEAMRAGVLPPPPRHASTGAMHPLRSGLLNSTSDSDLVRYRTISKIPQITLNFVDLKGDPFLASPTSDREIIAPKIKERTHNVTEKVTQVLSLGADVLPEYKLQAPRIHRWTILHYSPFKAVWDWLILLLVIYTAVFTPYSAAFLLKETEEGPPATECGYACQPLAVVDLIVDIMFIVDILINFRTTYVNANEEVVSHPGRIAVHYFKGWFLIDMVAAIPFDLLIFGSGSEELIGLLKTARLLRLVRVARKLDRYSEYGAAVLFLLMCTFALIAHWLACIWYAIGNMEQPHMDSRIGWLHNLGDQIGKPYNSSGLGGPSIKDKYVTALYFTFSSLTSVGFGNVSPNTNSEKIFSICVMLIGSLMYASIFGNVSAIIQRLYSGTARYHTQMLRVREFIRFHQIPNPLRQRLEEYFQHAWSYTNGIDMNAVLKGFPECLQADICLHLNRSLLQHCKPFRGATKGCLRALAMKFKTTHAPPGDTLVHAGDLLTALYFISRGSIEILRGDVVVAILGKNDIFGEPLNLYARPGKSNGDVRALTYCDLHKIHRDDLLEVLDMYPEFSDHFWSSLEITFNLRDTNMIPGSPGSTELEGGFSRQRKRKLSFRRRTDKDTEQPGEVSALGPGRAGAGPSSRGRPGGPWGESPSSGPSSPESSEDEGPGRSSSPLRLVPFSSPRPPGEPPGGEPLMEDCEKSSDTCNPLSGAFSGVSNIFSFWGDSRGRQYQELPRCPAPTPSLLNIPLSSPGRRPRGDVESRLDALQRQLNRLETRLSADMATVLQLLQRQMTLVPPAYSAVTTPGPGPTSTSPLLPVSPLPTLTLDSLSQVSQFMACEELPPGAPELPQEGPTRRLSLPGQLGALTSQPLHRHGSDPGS
# Sequence of Cytochrome P450 3A4 (Homo sapiens) (P08684 whole entry, looked up): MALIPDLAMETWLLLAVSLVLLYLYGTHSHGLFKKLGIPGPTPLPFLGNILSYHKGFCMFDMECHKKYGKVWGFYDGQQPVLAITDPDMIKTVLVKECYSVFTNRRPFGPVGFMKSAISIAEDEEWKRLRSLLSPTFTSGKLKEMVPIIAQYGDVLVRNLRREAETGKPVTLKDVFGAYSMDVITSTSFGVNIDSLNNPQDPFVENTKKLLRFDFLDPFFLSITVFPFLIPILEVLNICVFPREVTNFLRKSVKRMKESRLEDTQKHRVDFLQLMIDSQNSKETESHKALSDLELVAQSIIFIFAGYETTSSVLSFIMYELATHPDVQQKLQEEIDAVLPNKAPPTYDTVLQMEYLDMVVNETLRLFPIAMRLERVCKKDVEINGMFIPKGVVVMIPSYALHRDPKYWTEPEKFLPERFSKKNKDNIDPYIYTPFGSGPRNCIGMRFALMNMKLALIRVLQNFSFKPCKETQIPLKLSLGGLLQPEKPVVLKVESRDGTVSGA
compound,measurement,setting,value
O=c1ccc2ccccc2o1,outcome,[1],inactive
CCOc1ccc(NC(=O)CC(C)O)cc1 (stereo not given),outcome,[1],inactive
Nc1ccn([C@H]2CC[C@@H](CO)O2)c(=O)n1,Potency,[2],inactive
same,outcome,[1],inactive
CCCCC1C(=O)N(c2ccccc2)N(c2ccccc2)C1=O,outcome,[1],inactive
O=C(O)CS,outcome,[1],inactive
CCCC(CCC)C(=O)O,outcome,[1],inactive
NC(=O)c1ccccc1O,Potency,[2],inactive
same,outcome,[1],inactive
CC(C)(Oc1ccc(C2CC2(Cl)Cl)cc1)C(=O)O (stereo not given),outcome,[1],inactive
CCCCCCCCCCCCCCCC(=O)O,Potency,[2],39.9 µM (active) and inactive
same,outcome,[1],inactive
c1ccc2[nH]ccc2c1,outcome,[1],inactive
O=C(O)c1[nH]n(-c2ccc(S(=O)(=O)O)cc2)c(=O)c1N=Nc1ccc(S(=O)(=O)O)cc1,Potency,[2],inactive
same,outcome,[1],inactive
same,Potency,[3],inactive
Cc1cc(=O)[nH]c(=S)[nH]1,Potency,[2],inactive
same,outcome,[1],inactive
same,Potency,[3],inactive
C/C=C/c1ccc(OC)cc1,outcome,[1],inactive
O=C(C1CCCCC1)N1CC(=O)N2CCc3ccccc3C2C1 (stereo not given),Potency,[2],31.7 µM (active) and 28.3 µM (active) and 17.4 µM (active)
same,outcome,[1],inactive
Cn1cc[nH]c1=S,outcome,[1],inactive
CC(=O)OCC(COC(C)=O)OC(C)=O,outcome,[1],inactive
O=c1cc[nH]c(=S)[nH]1,Potency,[2],71.5 µM (active) and 36.7 µM (active) and 24.5 µM (active)
same,outcome,[1],inactive
same,Potency,[3],inactive
Nc1ccc(O)c(C(=O)O)c1,Potency,[2],inactive
same,outcome,[1],inactive
OCCc1ccccc1,Potency,[2],inactive
same,outcome,[1],inactive
CC(O)CO (stereo not given),outcome,[1],inactive
CC(O)CN(CCN(CC(C)O)CC(C)O)CC(C)O (stereo not given),Potency,[2],inactive
same,outcome,[1],inactive
same,Potency,[3],inactive
C1N2CN3CN1CN(C2)C3,Potency,[2],inactive and 15.5 µM (active)
same,outcome,[1],inactive
same,Potency,[3],inactive
Cc1ccccc1C(OCCN(C)C)c1ccccc1 (stereo not given),Potency,[2],inactive and 31.7 µM (active)
CC(=O)Nc1nnc(S(N)(=O)=O)s1,Potency,[2],inactive
same,outcome,[1],inactive
O=C(O)/C=C\C(=O)O,Potency,[2],inactive
same,outcome,[1],inactive
COc1c2occc2cc2ccc(=O)oc12,outcome,[1],inactive
Cc1cc(=O)n(-c2ccccc2)n1C,Potency,[2],inactive
same,outcome,[1],inactive
O=C(O)CCCCC(=O)O,outcome,[1],inactive
O=C(O)c1cccnc1,outcome,[1],inactive
Nc1ccc(S(=O)(=O)Nc2nccs2)cc1,Potency,[2],inactive
same,outcome,[1],inactive
same,Potency,[3],inactive
Cc1ccc(C)c(OCCCC(C)(C)C(=O)O)c1,Potency,[2],71 µM (active) and inactive
same,outcome,[1],inactive
Cc1noc(NS(=O)(=O)c2ccc(N)cc2)c1C,Potency,[2],inactive
same,outcome,[1],inactive
O=C(c1ccccc1)C(O)c1ccccc1 (stereo not given),outcome,[1],inactive
Cc1cn([C@H]2C[C@H](N=[N+]=[N-])[C@@H](CO)O2)c(=O)[nH]c1=O,outcome,[1],inactive
COC(=O)[C@H](Cc1ccccc1)NC(=O)[C@@H](N)CC(=O)O (H-Asp-Phe-OMe),outcome,[1],inactive
O=C1CN(/N=C/c2ccc([N+](=O)[O-])o2)C(=O)N1,outcome,[1],inactive
Oc1ccc(/C=C/c2cc(O)cc(O)c2)cc1,outcome,[1],inactive
O=C(O)CCC(=O)O,outcome,[1],inactive
CCCC(O)C(CC)CO (stereo not given),outcome,[1],inactive
NC(N)=O,outcome,[1],inactive
same,Potency,[3],inactive
CNC[C@H](O)c1cccc(O)c1,outcome,[1],inactive
CCC1(c2ccccc2)C(=O)NCNC1=O,outcome,[1],inactive
Nc1ccc(S(=O)(=O)c2ccc(N)cc2)cc1,outcome,[1],inactive
NC(=O)NC1NC(=O)NC1=O (stereo not given),outcome,[1],inactive
CC(O)C(=O)O (stereo not given),outcome,[1],inactive
Cc1ccc(O)cc1,outcome,[1],inactive
O=C1NC(=O)c2ccccc21,outcome,[1],inactive
same,Potency,[3],inactive
O=S(=O)(O)NC1CCCCC1,outcome,[1],inactive
NNC(=O)c1ccncc1,outcome,[1],inactive
NC(N)=NC(=O)c1nc(Cl)c(N)nc1N,outcome,[1],inactive
Nc1ccc(C(=O)O)cc1,outcome,[1],inactive
same,Potency,[3],inactive
Cc1ccc(S(=O)(=O)NC(=O)NN2CCCCCC2)cc1,outcome,[1],inactive
CC(C)[C@@H]1CC[C@@H](C)C[C@H]1O,outcome,[1],inactive
O=C(O)c1cc(N=Nc2ccc(S(=O)(=O)Nc3ccccn3)cc2)ccc1O,outcome,[1],inactive
NC(=O)c1cnccn1,outcome,[1],inactive
OC(Cn1cncn1)(Cn1cncn1)c1ccc(F)cc1F,outcome,[1],inactive
CCCCC(CC)COC(=O)/C=C/c1ccc(OC)cc1 (stereo not given),outcome,[1],inactive
CCCN(CCC)S(=O)(=O)c1ccc(C(=O)O)cc1,outcome,[1],inactive
CC1(C)[C@@H]2CC[C@@]1(C)C(=O)C2,outcome,[1],inactive
COc1ccc2[nH]cc(CCNC(C)=O)c2c1,outcome,[1],inactive
same,Potency,[3],inactive
O=C(O)CCCCCCCC(=O)O,outcome,[1],inactive
O=NO,outcome,[1],inactive
CCCNC(=O)NS(=O)(=O)c1ccc(Cl)cc1,outcome,[1],inactive
